Source: the supplement of paper PMC6411743
± gives the standard deviation of the averaged measurements. About 6,500 targets were measured; listed, in parts, are those with the largest changes and a random draw of the rest.

Compound: Nc1ncnc2c1ncn2[C@@H]1O[C@H](COP(=O)(O)OP(=O)(O)OP(=O)(O)O)[C@@H](O)[C@H]1O [adenosine triphosphate]
Experiment: NP40-soluble protein abundance relative to vehicle (solubility fold change) (ratio); higher = more soluble protein in presence of ATP
Outline: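 Each value is a fold change relative to the detergent-processed vehicle, calculated per replicate from vsn-normalised intensities. Jurkat crude lysate received eight concentrations (0.1 to 10 mM) for 10 min at room temperature and 3 min at 37 °C, then was solubilised in 0.8% NP40 with benzonase (60 min, 4 °C). The ultracentrifuged supernatant was TMT-labelled and run by LC-MS/MS in three independent experiments.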

Sequence of UniProt P25686 (P25686 whole entry, one chain of several): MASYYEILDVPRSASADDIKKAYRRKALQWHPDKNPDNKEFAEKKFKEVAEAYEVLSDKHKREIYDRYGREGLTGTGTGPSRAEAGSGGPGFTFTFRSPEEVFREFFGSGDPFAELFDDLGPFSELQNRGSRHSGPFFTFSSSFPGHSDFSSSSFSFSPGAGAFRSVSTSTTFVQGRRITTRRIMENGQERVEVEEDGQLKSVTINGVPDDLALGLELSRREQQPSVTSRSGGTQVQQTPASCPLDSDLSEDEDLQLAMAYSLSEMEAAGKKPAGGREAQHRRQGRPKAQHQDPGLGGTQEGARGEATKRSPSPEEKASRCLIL
Sequence of UniProt Q6VN20 (Q6VN20 whole entry, one chain of several): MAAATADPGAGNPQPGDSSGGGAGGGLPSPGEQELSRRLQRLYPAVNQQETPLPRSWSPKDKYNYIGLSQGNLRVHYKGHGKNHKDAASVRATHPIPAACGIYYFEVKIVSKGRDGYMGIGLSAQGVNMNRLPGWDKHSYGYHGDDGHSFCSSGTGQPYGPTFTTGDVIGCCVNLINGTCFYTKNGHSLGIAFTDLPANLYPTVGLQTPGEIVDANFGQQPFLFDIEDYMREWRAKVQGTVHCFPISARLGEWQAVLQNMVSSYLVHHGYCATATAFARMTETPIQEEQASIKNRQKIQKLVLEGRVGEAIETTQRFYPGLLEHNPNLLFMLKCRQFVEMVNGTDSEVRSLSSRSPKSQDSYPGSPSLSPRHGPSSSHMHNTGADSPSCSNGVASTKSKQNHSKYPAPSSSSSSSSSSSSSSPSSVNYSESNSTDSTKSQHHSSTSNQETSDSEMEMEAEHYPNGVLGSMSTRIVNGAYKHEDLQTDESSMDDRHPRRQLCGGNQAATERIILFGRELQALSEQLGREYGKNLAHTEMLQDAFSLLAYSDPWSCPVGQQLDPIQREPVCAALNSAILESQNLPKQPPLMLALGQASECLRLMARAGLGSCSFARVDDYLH
Sequence of UniProt Q96DH6 (Q96DH6 whole entry, one chain of several): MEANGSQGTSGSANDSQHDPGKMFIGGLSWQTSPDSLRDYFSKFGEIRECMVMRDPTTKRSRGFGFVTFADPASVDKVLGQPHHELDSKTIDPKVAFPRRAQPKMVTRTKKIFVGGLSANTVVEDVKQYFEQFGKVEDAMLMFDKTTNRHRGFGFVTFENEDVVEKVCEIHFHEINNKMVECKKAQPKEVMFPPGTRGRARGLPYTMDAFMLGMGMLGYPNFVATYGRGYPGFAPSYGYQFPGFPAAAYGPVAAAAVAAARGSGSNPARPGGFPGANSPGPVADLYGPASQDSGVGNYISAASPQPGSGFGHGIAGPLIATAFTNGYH
Sequence of UniProt Q9BZG8 (Q9BZG8 whole entry, one chain of several): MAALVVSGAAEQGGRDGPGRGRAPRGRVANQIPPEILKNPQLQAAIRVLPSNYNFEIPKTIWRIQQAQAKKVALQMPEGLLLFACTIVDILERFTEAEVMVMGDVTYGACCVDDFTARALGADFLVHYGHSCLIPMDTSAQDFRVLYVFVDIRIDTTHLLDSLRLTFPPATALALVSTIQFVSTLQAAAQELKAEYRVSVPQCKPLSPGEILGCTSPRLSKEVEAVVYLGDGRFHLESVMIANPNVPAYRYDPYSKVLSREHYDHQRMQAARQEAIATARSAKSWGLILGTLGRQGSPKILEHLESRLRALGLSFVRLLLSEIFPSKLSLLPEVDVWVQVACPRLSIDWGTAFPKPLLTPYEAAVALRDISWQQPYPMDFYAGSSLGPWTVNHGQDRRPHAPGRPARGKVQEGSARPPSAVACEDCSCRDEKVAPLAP
Sequence of UniProt P78549 (P78549 whole entry, one chain of several): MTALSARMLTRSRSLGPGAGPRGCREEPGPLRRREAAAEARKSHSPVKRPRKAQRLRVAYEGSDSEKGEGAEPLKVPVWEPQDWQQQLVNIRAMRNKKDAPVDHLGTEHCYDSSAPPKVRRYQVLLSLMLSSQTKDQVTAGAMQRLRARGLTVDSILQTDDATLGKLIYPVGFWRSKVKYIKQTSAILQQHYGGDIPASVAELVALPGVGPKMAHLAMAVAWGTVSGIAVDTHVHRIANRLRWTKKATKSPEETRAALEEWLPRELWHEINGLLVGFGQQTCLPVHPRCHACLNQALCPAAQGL
Sequence of UniProt P49821 (P49821 whole entry, one chain of several): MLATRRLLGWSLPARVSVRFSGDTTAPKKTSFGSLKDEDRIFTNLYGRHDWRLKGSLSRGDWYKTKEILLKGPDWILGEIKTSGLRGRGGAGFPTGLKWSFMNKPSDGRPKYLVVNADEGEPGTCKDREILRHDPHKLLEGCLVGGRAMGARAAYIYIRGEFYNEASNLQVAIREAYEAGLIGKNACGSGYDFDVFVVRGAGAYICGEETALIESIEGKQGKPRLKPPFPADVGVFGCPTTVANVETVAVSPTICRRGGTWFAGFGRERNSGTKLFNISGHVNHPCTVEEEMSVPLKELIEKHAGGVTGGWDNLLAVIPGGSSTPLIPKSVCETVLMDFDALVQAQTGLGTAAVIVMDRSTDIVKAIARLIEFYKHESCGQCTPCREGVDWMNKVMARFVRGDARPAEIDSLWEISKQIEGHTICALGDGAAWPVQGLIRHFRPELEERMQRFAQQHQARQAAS
Sequence of UniProt Q92664 (Q92664 whole entry, one chain of several): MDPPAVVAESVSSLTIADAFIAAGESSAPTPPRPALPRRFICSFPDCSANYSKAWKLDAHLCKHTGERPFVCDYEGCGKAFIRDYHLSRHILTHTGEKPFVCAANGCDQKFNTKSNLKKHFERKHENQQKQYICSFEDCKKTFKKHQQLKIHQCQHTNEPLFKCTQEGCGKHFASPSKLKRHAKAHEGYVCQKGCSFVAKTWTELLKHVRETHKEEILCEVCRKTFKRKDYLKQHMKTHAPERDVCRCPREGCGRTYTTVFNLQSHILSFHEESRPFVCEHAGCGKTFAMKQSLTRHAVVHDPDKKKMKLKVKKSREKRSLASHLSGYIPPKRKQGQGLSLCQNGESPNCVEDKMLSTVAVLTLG
Sequence of UniProt O15533 (O15533 whole entry, one chain of several): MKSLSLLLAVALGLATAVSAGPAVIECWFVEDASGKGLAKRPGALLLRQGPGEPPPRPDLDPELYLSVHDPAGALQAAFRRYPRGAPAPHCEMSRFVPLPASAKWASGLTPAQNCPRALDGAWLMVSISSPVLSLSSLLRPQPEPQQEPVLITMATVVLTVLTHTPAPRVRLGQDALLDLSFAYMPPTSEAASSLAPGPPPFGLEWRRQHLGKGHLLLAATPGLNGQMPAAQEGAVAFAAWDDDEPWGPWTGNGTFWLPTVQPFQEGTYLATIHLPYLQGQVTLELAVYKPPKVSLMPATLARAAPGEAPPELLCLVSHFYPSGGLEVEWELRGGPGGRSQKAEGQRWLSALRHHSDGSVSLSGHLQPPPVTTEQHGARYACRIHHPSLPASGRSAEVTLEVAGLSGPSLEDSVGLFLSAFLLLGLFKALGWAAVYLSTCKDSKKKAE
Sequence of UniProt O43795 (O43795 whole entry, one chain of several): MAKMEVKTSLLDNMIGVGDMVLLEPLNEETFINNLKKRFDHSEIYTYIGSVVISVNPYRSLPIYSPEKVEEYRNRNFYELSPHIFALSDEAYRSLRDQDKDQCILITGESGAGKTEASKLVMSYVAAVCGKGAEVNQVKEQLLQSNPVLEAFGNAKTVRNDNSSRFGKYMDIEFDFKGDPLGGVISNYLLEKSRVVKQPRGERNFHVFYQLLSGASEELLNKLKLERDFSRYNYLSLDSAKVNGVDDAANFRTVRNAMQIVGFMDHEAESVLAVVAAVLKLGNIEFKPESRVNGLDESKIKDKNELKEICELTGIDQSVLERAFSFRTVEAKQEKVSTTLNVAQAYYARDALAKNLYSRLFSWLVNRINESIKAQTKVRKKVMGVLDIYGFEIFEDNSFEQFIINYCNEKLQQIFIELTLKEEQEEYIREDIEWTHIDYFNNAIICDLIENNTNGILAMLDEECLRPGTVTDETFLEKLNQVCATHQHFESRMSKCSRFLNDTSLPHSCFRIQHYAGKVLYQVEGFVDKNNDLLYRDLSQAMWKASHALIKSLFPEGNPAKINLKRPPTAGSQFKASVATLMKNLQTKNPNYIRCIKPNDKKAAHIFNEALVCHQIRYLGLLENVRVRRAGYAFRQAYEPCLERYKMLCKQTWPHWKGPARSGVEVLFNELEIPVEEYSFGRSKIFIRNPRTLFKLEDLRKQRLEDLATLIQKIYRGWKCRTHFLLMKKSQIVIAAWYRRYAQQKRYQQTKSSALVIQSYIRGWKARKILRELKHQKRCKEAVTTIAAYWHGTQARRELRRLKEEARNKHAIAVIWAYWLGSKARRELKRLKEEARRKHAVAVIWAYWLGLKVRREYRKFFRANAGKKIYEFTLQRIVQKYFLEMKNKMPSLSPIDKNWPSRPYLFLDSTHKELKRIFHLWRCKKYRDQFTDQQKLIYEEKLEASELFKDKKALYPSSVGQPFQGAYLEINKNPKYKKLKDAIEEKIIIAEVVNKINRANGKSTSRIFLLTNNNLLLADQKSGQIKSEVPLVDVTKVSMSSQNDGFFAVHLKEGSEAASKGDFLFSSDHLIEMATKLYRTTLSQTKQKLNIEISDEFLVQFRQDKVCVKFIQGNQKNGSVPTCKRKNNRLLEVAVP
Sequence of UniProt P30626 (P30626 whole entry, one chain of several): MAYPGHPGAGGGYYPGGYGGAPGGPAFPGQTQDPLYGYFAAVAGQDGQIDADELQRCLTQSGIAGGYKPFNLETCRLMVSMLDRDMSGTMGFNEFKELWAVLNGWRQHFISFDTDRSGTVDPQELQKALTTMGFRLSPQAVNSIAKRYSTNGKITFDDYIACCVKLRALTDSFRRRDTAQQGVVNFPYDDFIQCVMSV
Sequence of UniProt O43257 (O43257 whole entry): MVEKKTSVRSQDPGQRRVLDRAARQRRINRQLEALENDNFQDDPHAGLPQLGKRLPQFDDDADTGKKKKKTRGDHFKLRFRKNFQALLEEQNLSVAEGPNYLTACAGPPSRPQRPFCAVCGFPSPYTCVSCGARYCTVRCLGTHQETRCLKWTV
Sequence of UniProt O43169 (O43169 whole entry, one chain of several): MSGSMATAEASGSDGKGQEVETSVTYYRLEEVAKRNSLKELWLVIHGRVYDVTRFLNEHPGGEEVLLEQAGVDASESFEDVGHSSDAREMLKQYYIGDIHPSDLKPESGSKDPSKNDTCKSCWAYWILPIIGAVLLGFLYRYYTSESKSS

Target	NP40-soluble protein abundance (concentration: 1mM)	NP40-soluble protein abundance (concentration: 2mM)	NP40-soluble protein abundance (concentration: 4mM)	NP40-soluble protein abundance (concentration: 6mM)	NP40-soluble protein abundance (concentration: 8mM)	NP40-soluble protein abundance (concentration: 10mM)
UniProt A7KAX9|A7KAX9-2	0.937 ± 0.054	0.91 ± 0.046	0.908 ± 0.0074	0.907 ± 0.024	0.904 ± 0.04	0.941 ± 0.018
H3BPD5|P78549|P78549-2|P78549-3 (UniProt P78549)	1.12 ± 0.16	1.2 ± 0.029	1.3 ± 0.1	1.51 ± 0.2	1.72 ± 0.19	1.89 ± 0.12
B7ZBK4|Q92664 (UniProt Q92664)	1.02 ± 0.021	1.03 ± 0.035	1 ± 0.042	0.9904 ± 0.0034	0.989 ± 0.026	0.976 ± 0.053
E9PB61|Q86V81 (UniProt Q86V81)	1.04 ± 0.094	1.09 ± 0.07	1.22 ± 0.13	1.44 ± 0.15	1.53 ± 0.13	1.66 ± 0.24
G3XAC1|Q9BXS9|Q9BXS9-3|Q9BXS9-7|A0A0C4DFT5|Q9BXS9-4|Q9BXS9-5 (UniProt Q9BXS9)	0.909 ± 0.018	0.891 ± 0.037	0.918 ± 0.073	0.885 ± 0.022	0.867 ± 0.074	0.863 ± 0.071
D6REA1|Q9H173|D6RIU8 (UniProt Q9H173)	0.922 ± 0.083	0.938 ± 0.046	0.92 ± 0.083	0.929 ± 0.11	0.917 ± 0.063	0.8663 ± 0.0052
H3BUX2|J3KNF8|O43169 (UniProt O43169)	0.964 ± 0.19	0.854 ± 0.08	0.877 ± 0.06	0.865 ± 0.077	0.815 ± 0.059	0.781 ± 0.084
B4DHE8|Q96DH6 (UniProt Q96DH6)	1.02 ± 0.045	1.02 ± 0.058	0.994 ± 0.065	0.993 ± 0.08	0.983 ± 0.071	0.972 ± 0.079
I3L1H5|Q9BZG8 (UniProt Q9BZG8)	0.984 ± 0.17	1.03 ± 0.12	0.987 ± 0.16	0.898 ± 0.12	0.987 ± 0.16	0.917 ± 0.13
F8W9X7|Q567U6 (UniProt Q567U6)	0.974 ± 0.012	0.962 ± 0.017	0.959 ± 0.024	0.935 ± 0.015	0.951 ± 0.016	0.943 ± 0.028
C9JRD2|C9JXB9|P25686|P25686-2 (UniProt P25686)	0.969 ± 0.038	0.956 ± 0.019	0.956 ± 0.022	0.971 ± 0.06	0.973 ± 0.016	0.977 ± 0.025
C9J381|P20839|P20839-2|P20839-3|P20839-4|P20839-5|P20839-6|P20839-7 (UniProt P20839)	0.999 ± 0.049	0.9672 ± 0.0062	0.933 ± 0.018	0.695 ± 0.051	0.61 ± 0.018	0.581 ± 0.033
H0YLE6|Q9NWH9|H0YNF3 (UniProt Q9NWH9)	0.961 ± 0.054	0.988 ± 0.027	0.993 ± 0.038	1.11 ± 0.059	1.08 ± 0.032	1.13 ± 0.033
E9PEN0|Q8WYH8|Q8WYH8-2 (UniProt Q8WYH8)	1.15 ± 0.2	1.3 ± 0.29	1.36 ± 0.18	1.5 ± 0.16	1.85 ± 0.6	1.86 ± 0.39
A0A0A0MSV9|A0A0G2JH37|A0A0G2JKZ1|A2AB90|O15533|O15533-2|O15533-3 (UniProt O15533)	1.04 ± 0.066	1.02 ± 0.067	0.986 ± 0.028	0.968 ± 0.047	0.99 ± 0.085	0.984 ± 0.088
D0EV57|P01889|P10321|P13746-2|P16188|P30493|P30499|P30504|P30505|P30508|P30685|Q29865|Q29963|Q5SRN5|Q6DU44|Q8MH48|A0A140T912|E9PIB1|O19617|Q29940|Q29718 (UniProt Q29718+Q29940+E9PIB1+Q8MH48+Q6DU44+Q5SRN5+D0EV57+P01889+P10321+P30505+P13746+P30499+P16188+P30493+Q29865+P30504+P30508+P30685+O19617+Q29963)	0.961 ± 0.026	0.9786 ± 0.0089	0.9485 ± 0.0059	0.977 ± 0.013	0.949 ± 0.022	0.96 ± 0.015
J3QTA6|Q9BRQ6 (UniProt Q9BRQ6)	0.958 ± 0.12	0.921 ± 0.073	0.897 ± 0.087	0.925 ± 0.13	0.918 ± 0.093	0.874 ± 0.067
ZNHIT1 (UniProt O43257)	1.12 ± 0.047	1.16 ± 0.012	1.27 ± 0.042	1.3 ± 0.037	1.16 ± 0.037	1.19 ± 0.073
UniProt O75081|O75081-2|O75081-4	0.943 ± 0.039	0.9218 ± 0.0052	0.907 ± 0.052	0.888 ± 0.14	0.888 ± 0.082	0.97 ± 0.089
SLC25A20 (UniProt O43772)	0.918 ± 0.088	0.945 ± 0.037	0.943 ± 0.012	0.822 ± 0.099	0.884 ± 0.028	0.974 ± 0.0095
H0Y6E7|H3BT71|P38159|P38159-2 (UniProt P38159)	1.13 ± 0.068	1.22 ± 0.042	1.34 ± 0.046	1.56 ± 0.087	1.62 ± 0.026	1.79 ± 0.064
UniProt O14662-2|O14662-4|O14662-5	0.98 ± 0.066	0.94 ± 0.042	0.993 ± 0.044	0.974 ± 0.037	0.983 ± 0.034	0.921 ± 0.068
G3V0I5|P49821|P49821-2 (UniProt P49821)	0.986 ± 0.025	0.96 ± 0.02	0.944 ± 0.033	0.94 ± 0.056	0.962 ± 0.052	0.953 ± 0.046
C9J0K6|P30626|P30626-2|P30626-3 (UniProt P30626)	0.887 ± 0.066	0.921 ± 0.078	0.892 ± 0.039	0.911 ± 0.072	0.896 ± 0.011	0.811 ± 0.12
E9PDF6|O43795 (UniProt O43795)	2.78 ± 0.047	2.71 ± 0.065	2.65 ± 0.15	2.65 ± 0.21	2.82 ± 0.17	2.67 ± 0.12
DYNC1LI2 (UniProt O43237)	0.947 ± 0.049	0.939 ± 0.049	0.905 ± 0.047	0.959 ± 0.14	0.92 ± 0.075	0.932 ± 0.032
A0A0J9YW36|Q9NZ72|Q9NZ72-2 (UniProt Q9NZ72)	1.03 ± 0.25	1.21 ± 0.52	0.979 ± 0.12	1.18 ± 0.36	0.945 ± 0.1	0.863 ± 0.05
A0A0D9SEU5|Q6VN20|Q6VN20-3|R4GMX8 (UniProt Q6VN20)	0.968 ± 0.017	0.944 ± 0.05	0.979 ± 0.02	0.996 ± 0.11	0.935 ± 0.028	0.951 ± 0.036
H0YM92|J3KMZ9|P01130|P01130-5|H0YMD1|P01130-4 (UniProt P01130)	0.962 ± 0.026	0.977 ± 0.016	0.981 ± 0.023	0.966 ± 0.029	0.9771 ± 0.0072	0.987 ± 0.016
TMEM120B (UniProt A0PK00)	0.948 ± 0.058	1.05 ± 0.042	1.04 ± 0.09	0.894 ± 0.12	1.15 ± 0.13	1.13 ± 0.14
